Test results taken from publication PMC4336329 (PLoS ONE, 2015).
The whole screen tested about 310,000 compounds, of which about 2,200 (0.71%) showed an effect of 50% or more. The effect is printed as a negative number. The sample holds strong results, similar compounds and a random draw of the others, so the mix is not that of the screen.

The compounds below were run against human ether-à-go-go-related gene (hERG) potassium channel (human, UniProt Q12809) (assay: primary screen, population patch clamp on CHO cells stably expressing hERG; higher = less effect of the substance).
human ether-à-go-go-related gene (hERG) potassium channel, sequence (Q12809 whole entry, looked up): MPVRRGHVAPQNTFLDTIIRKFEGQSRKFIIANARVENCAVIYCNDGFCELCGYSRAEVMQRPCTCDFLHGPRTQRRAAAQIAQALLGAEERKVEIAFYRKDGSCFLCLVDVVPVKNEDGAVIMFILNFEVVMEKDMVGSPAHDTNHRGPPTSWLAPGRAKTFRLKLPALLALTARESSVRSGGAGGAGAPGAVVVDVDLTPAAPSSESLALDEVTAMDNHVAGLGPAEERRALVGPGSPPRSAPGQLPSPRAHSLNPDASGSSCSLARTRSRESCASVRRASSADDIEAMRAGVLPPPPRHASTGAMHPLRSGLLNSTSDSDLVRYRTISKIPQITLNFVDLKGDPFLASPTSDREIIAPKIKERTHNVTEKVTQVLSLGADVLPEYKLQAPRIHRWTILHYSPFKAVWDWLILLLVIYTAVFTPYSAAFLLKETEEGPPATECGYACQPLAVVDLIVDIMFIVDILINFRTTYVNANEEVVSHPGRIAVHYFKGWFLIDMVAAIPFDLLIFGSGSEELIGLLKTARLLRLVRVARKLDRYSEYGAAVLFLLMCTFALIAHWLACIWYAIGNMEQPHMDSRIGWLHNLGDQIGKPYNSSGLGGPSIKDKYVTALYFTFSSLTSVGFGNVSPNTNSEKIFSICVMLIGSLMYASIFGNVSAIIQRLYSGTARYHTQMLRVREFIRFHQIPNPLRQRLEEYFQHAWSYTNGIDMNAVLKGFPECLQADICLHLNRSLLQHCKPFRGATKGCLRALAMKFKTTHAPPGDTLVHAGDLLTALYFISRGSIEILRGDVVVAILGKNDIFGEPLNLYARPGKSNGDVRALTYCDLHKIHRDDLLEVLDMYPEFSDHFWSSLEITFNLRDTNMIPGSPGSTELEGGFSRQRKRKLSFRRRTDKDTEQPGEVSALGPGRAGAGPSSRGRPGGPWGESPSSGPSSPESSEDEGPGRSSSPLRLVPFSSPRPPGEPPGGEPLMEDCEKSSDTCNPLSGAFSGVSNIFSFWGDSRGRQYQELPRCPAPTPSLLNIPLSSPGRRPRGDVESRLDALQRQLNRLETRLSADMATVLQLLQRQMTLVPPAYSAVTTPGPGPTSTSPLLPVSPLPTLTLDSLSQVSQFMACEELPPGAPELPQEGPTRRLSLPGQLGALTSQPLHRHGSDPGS

| SMILES | hERG current change (%, negative = inhibition) at 1uM |
| --- | --- |
| Cn1c(CCN2CCCC2)nc2cc(NS(=O)(=O)c3ccc(Cl)cc3)ccc21 | -62% |
| CC(=O)Nc1ccc(S(=O)(=O)N2CCN(S(=O)(=O)c3ccccc3)CC2)cc1 | 10.1% |
| COc1cccc(NC(=O)c2cc(-c3cccnc3)nc3c(Cl)cccc23)c1 | 7.59% |
| C=CCN1CCN(C(c2cc(OC)ccc2OC)c2nnnn2CC2CCCO2)CC1.Cl (stereo not drawn) | 12.4% |
| CCOc1cccc2sc(N(CCCN(C)C)C(=O)Cc3ccccc3)nc12.Cl | -83.7% |
| O=C(CCN1CCCCC1)c1ccc2c(c1)OCO2 | 10.3% |
| COc1cccc(N2CCN(Cc3nc(N)nc(Nc4ccccc4)n3)CC2)c1 | -31.9% |
| Cc1ccc(N(CC(=O)NCc2cccnc2)S(C)(=O)=O)cc1C | 12.4% |
| CCn1c(N2CCN(C(=O)/C=C/c3ccccc3)CC2)nc2ccccc21 | -77.4% |
| COc1ccc(C(=O)N2CCN(CCCc3ccccc3)CC2)cc1OC.O=C(O)C(=O)O | -61.8% |
| COc1cccc(-c2c(C#N)c(N)nc3c2c(C)nn3-c2ccccc2)c1O | 1.84% |
| COC(=O)C1=CN(Cc2ccc(OC)c(OC)c2)C=C(C(=O)OC)C1c1ccc(F)cc1 | 4.21% |
| Cc1cccc(NC(=O)CN2CCOCC2)c1C | 12.2% |
| CCCCN(Cc1ccccc1)C1CCN(CCc2ccccc2)CC1 | -13.4% |
| C=CCc1ccc(OCC(O)CN2CCC(Cc3ccccc3)CC2)c(OC)c1.Cl (stereo not drawn) | -75% |
| Cc1cc2c(cc(C(=O)OCC(=O)NCc3ccco3)n2C)s1 | 6.5% |
| Cc1ccccc1NC(=O)C1CCCN1C(=O)NC1CCCCC1 (stereo not drawn) | 17.4% |
| CN(C)CCNC(=O)/C(=C/c1ccc(-c2ccc(Cl)cc2)o1)NC(=O)c1ccccc1 | -82% |
| COc1cc(OC)cc(C(=O)NCC2CCCN(Cc3ccc(SC)cc3)C2)c1 (stereo not drawn) | -34.6% |

| SMILES | hERG current change (%, negative = inhibition) at 1uM |
| --- | --- |
| COc1ccc(C(=O)NCCc2cccc(Cl)c2)cc1OC1CCN(C(C)=O)CC1 | -6.31% |
| CCCN(CCC)C(=O)c1oc2ccccc2c1NC(=O)Cc1cccc(OC)c1 | 19.2% |
| O=[N+]([O-])c1nn(-c2ccccc2)n(O)c1=NC1CCN(Cc2ccccc2)CC1 | -16% |
| Cn1cc([N+](=O)[O-])c(C(=O)NC2CCCCCC2)n1 | 15.5% |
| CN1CCN(CC(=O)Nc2ccc([N+](=O)[O-])cc2C(=O)c2ccccc2)CC1 | -91.5% |
| Cc1nn(CC(=O)Nc2c(C)n(C)n(-c3ccccc3)c2=O)c(C)c1[N+](=O)[O-] | 8.99% |
| Cc1ccc(CNS(=O)(=O)c2ccc3c(c2)C(C)(C)C(=O)N3C)cc1 | 7.06% |
| CC(C)OCCCNC(=O)c1c(N)n(CC2CCCO2)c2nc3ccccc3nc12 (stereo not drawn) | 6.34% |
| CCCn1c(SCc2ccccn2)nc2c1c(=O)n(C)c(=O)n2C | 16.5% |
| OC(COCc1ccco1)CN1CCN(C(c2ccccc2)c2ccccc2)CC1 (stereo not drawn) | -79.1% |
| CN1CCC(=NOc2ccc([N+](=O)[O-])cc2)CC1 | -56% |
| CCOc1ccc(-c2nc(-c3ccccc3C)no2)cc1 | 10.9% |
| Cc1cc(C)nc(/N=C(\N)Nc2ccc(C(C)C)cc2)n1 | -3.29% |
| O=C(CSc1ccc2nnc(-c3ccncc3)n2n1)Nc1ccc2c(c1)OCO2 | 13.8% |
| Cc1ccc(C(=O)COC(=O)CCC(=O)Nc2ccccc2Cl)cc1[N+](=O)[O-] | 8.32% |
| N=c1c2c(-c3ccccc3)c(-c3ccccc3)n(Cc3ccco3)c2ncn1CCCN1CCOCC1 | -91.3% |
| CCn1c(SCC(=O)NCCc2ccccc2)nnc1C(C)C | 12% |
| Cn1cc([C@@H]2C[C@H]3CN(C4CCCC4)C(=O)[C@]34CCCN24)c(-c2ccccc2)n1 | -0.828% |
| CC(C)c1ccc(C(=O)NCCCN2CCOCC2)cc1 | 2.78% |

| SMILES | hERG current change (%, negative = inhibition) at 1uM |
| --- | --- |
| CCOC(=O)C1CCCN(CCC(=O)Nc2c(C(=O)OC)[nH]c3cc(OC)ccc23)C1 (stereo not drawn) | -38% |
| Cc1ccc(S(=O)(=O)N(CCC#N)CCN2CCCC2)cc1 | 2.4% |
| COc1ccc(CNS(=O)(=O)c2ccc(-n3cnnn3)c(OC)c2)cc1 | -2.65% |
| Cc1ccc(C(=O)Nc2ccccc2SCC2CSc3nc4ccccc4c(=O)n32)cc1 (stereo not drawn) | -39% |
| Cc1ccc(NC(=O)CN2CCC(NC(=O)c3cccc(F)c3)CC2)cc1C | -13.4% |
| CCN(C(=O)CSc1nc2cc(C(=O)OC)ccc2c(=O)n1Cc1ccco1)c1cccc(C)c1 | 7.87% |
| CC(=O)n1nc(-c2ccccc2)nc1NCc1cccs1 | 7.45% |
| O=c1cc(-c2ccccc2)oc2ccccc12 | 13% |
| O=C1[C@H]2[C@@H](C(=O)N1c1cc(Cl)cc(Cl)c1)[C@]1(C(=O)Nc3ccccc31)N1CCC[C@@H]21 | 4.86% |
| CCC(=O)c1ccc(OCC(O)Cn2nc(C)cc2C)cc1 (stereo not drawn) | 7.89% |
| CC(C(=O)NC(N)=O)N1C(=O)NC(c2ccccc2)(c2ccccc2)C1=O (stereo not drawn) | -0.156% |
| COc1ccc(/C=N/Nc2ccc(C(F)(F)F)cc2[N+](=O)[O-])cc1O | 3.36% |
| c1ccc(Cn2c3ccccc3c3nnc(SCCN4CCCCC4)nc32)cc1 | -6.31% |
| Cc1ccc(C(=O)N/C(=C\c2ccc(-c3ccccc3[N+](=O)[O-])o2)C(=O)NCCCN(C)C)cc1 | -14.9% |
| Cc1ccc(CN2CCC(c3nc4ccc(Cl)cc4[nH]3)CC2)cc1 | -91.8% |
| Cn1cc(/C=N/NC(=O)c2ccc(C#N)cc2F)c2ccccc21 | 12.6% |
| CCOC(=O)C1(Cc2cccc(F)c2)CCN(CCCn2cccn2)CC1 | -51.2% |
| O=C(Nc1ccc2c(c1)OCO2)C1CCN(C(=O)c2ccc([N+](=O)[O-])cc2)CC1 | -74.6% |
| COc1cc(NC(=O)c2cc([N+](=O)[O-])ccc2NC(=O)CNC2CCCCC2C)cc(OC)c1 (stereo not drawn) | 17.4% |
